Activity calls are given as the source filed them. Unless noted, how the calls were made is not given here.

Among the data in PubChem BioAssay are composite z-score and z-score values, retold here.

A short description of assay [1]: compounds binding Alexa647 anti-His antibody – biochemical, small-molecule microarray, 635 nm fluorescence, artefact control for SMM control protein annotation, primary screen (AID 1128).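 Further: score merges feature fluorescence with signal-to-noise for each printed compound spot.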 Conditions: higher = more signal.
Assay [2] has as its system Human papillomavirus type 1a E7 protein (residues 1-88). The assay is described as follows: HPV1a E7 small-molecule binders, primary screen, biochemical, small-molecule microarray, residues 1-88, 635 nm (AID 1129). Conditions: small-molecule microarray binding, fluorescence 635 nm; higher = more signal.
The target of assay [3] is Focal adhesion kinase 1 (Homo sapiens) (UniProt Q05397). The assay is described as follows: PTK2 protein binding on printed compound slides – biochemical, small-molecule microarray, 635/667 nm fluorescence, BSA, DTT, primary screen (AID 1130).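 Further: composite of spot emission at 667 nm and signal to noise over triplicate slides.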 Conditions: 635 nm fluorescence, higher = more signal.
The test system of assay [4] is Fibrinogen (Alexa647-labelled). As to the kind of experiment: Alexa647-fibrinogen binding to printed small molecules – biochemical, small-molecule microarray, 635/667 nm fluorescence, artefact control for SMM control-protein annotation, profiling panel (AID 1131).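 Further: z-score merges 667 nm fluorescence with per-spot signal-to-noise over triplicate slides.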 Conditions: fibrinogen-A647 binding fluorescence, higher = more signal.
Assay [5] has as its target Follistatin (Homo sapiens) (UniProt P19883). As to the kind of experiment: FST protein binding to printed compounds – biochemical, small-molecule microarray, 635/667 nm fluorescence, primary screen (AID 1132). The settings on record: 635 nm fluorescence, higher = more signal.
Assay [6] has as its target Fibroblast growth factor 2 (Homo sapiens) (UniProt P09038). The assay is described as follows: basic fibroblast growth factor binding to printed compounds – biochemical, small-molecule microarray, 635/667 nm fluorescence, primary screen (AID 1133). Conditions: FGF2, fluorescence 635/667, higher = more signal.
Assay [7] can be described thus: JC-1 mitochondrial potential readout, lung cancer cells – cell-based, A549, JC-1 fluorescence, basal, 24 h, 100 nL, profiling panel (AID 1138).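 Further: A549 lung adenocarcinoma cells under basal conditions with no added stimulus; test concentration not given here.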 Conditions: higher = more signal.
Assay [8] has as its system Lefty1. The assay is described as follows: Lefty1 protein binding to printed compounds – biochemical, small-molecule microarray, 635/667 nm fluorescence, primary screen (AID 1139). Conditions: fluorescence 635/667, higher = more signal.
For assay [9], the system named is wheat germ agglutinin (Triticum aestivum), Alexa647-labelled. The assay is described as follows: Alexa647-WGA lectin binding to printed small molecules – biochemical, small-molecule microarray, 635/667 nm fluorescence, artefact control for SMM control-protein annotation, profiling panel (AID 1140).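 Further: score merges 667 nm feature emission with signal to noise over triplicate slides.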 The settings on record: WGA-A647 binding, 635 nm fluorescence, higher = more signal.

Assay [10] concerns the target Luciferin 4-monooxygenase (Photinus pyralis) (UniProt P08659). The assay is described as follows: inhibition of purified Photinus pyralis luciferase – biochemical, luminescence, purified enzyme, 2006 set, primary screen (AID 1141).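 Further: cell-free assay with purified firefly luciferase at 100 ng per well in PBS; test concentration not given here.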 Conditions: purified firefly luciferase, SteadyGlo luminescence, 30 min; higher = more signal, called active from +8 up or from −8 down.
Assay [11] relates to Wnt5a (protein binding on small-molecule microarray). The assay is described as follows: small molecules binding Wnt5a protein – biophysical, small-molecule microarray, 635/667 nm fluorescence, primary screen (AID 1142).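 Further: fluorescence read at 667 nm with signal to noise per printed feature.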 The settings on record: 635 nm fluorescence, higher = more signal.
Assay [12] can be described thus: ATP-based viability of Huh7 replicon cells – cell-based, CellTiter-Glo luminescence, basal, 48 h, cytotoxicity control for HCV replication inhibitor project, primary screen (AID 1143).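 Further: Huh7 hepatoma cells carrying a hepatitis C replication reporter with no stimulus; test concentration not given here.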 The settings on record: higher = more signal, called active from +8 up or from −8 down. In general terms: Replicon systems follow genome replication, usually without infectious particles.

The nature of assay [13]: Pseudomonas biofilm growth suppression – PAO1 strain, BacTiter-Glo luminescence, LB-PBS, primary screen (AID 1144). Conditions: P. aeruginosa PAO1 biofilm, 12 h, higher = more signal.
The nature of assay [14]: basal CRE-LacZ reporter activity in PC12 – cell-based, unstimulated, primary screen (AID 1145). Conditions: no forskolin, luminescence, 4.5 h, higher = more signal, called active from +8 up or from −8 down.
Assay [15] can be described thus: forskolin-driven CRE-LacZ activity in PC12 – cell-based, CRE-LacZ reporter, forskolin-stimulated, primary screen (AID 1146).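 Further: PC12 cells with 6xCRE LacZ reporter stimulated by forskolin 10 µM; beta-galactosidase reporter signal reflecting CREB driven transcription.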 Conditions: luminescence, 4.5 h, higher = more signal, called active from +8 up or from −8 down.
Assay [16] deals with Streptavidin (Streptomyces avidinii) (UniProt P22629). As to the kind of experiment: compounds binding control protein streptavidin – biophysical, small-molecule microarray, 635/667 nm fluorescence, artefact control for SMM compound annotation, primary screen (AID 1147).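 Further: signal reflects streptavidin binding to arrayed compounds as a control protein.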 The settings on record: higher = more signal.
A short description of assay [17]: probe aInhba binding on compound microarray – biochemical, small-molecule microarray, 635/667 nm fluorescence, primary screen (AID 1148).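 Further: score merges 667nm spot fluorescence with signal-to-noise for antibody binding to printed compounds.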 Conditions: higher = more signal.
In assay [18] the target is Torsin-1A (Homo sapiens) (UniProt O14656). The assay is described as follows: TOR1A wild-type binding on microarray – cell lysate, small-molecule microarray, lysate, 635/667 nm, primary screen (AID 1149). The settings on record: COS7 hTOR1A-WT lysate, 635 nm fluorescence, higher = more signal.
Assay [19] shares this target. As to the kind of experiment: torsin A mutant lysate binding on microarrays – cell lysate, small-molecule microarray, COS7 lysate, 635/667 nm fluorescence, primary screen (AID 1150).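 Further: score pools 667 nm emission and signal to noise measuring lysate protein binding.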 The settings on record: COS7 hTOR1A mutant lysate, 635 nm fluorescence, higher = more signal.
Assay [20] concerns Sonic hedgehog protein (Shh). As to the kind of experiment: Sonic hedgehog microarray binding compounds – biochemical, small-molecule microarray, 635/667 nm fluorescence, primary screen (AID 1151).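 Further: Shh protein binding to compounds spotted on small-molecule microarray slides; score combines spot fluorescence intensity with signal-to-noise across triplicate slides.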 The settings on record: 635 nm fluorescence, higher = more signal.

Sequence of Torsin-1A (Homo sapiens) (O14656 whole entry, looked up): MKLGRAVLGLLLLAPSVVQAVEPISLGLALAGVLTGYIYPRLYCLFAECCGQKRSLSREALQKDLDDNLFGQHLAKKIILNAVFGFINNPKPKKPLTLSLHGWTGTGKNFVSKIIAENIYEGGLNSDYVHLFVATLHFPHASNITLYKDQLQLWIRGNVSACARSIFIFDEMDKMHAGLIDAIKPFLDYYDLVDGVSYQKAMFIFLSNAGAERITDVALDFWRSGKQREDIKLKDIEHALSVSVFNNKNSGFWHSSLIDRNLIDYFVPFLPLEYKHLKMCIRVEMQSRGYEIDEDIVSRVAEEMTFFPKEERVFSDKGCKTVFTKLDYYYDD
Sequence of Fibroblast growth factor 2 (Homo sapiens) (P09038 whole entry, looked up): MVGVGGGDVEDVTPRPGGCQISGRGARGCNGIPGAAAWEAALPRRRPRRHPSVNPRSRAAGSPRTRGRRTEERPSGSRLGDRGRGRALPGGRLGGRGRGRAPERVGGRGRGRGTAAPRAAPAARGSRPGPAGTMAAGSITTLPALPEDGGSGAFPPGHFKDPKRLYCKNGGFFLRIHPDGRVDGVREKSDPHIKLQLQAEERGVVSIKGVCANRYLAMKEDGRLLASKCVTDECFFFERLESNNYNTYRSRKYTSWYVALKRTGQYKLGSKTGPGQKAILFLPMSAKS
Sequence of Streptavidin (Streptomyces avidinii) (P22629 whole entry, looked up): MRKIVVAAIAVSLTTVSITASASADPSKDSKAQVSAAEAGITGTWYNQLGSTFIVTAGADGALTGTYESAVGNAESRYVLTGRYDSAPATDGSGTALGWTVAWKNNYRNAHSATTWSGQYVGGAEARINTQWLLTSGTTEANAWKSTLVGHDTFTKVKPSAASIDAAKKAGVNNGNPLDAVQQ
Sequence of Follistatin (Homo sapiens) (P19883 whole entry, looked up): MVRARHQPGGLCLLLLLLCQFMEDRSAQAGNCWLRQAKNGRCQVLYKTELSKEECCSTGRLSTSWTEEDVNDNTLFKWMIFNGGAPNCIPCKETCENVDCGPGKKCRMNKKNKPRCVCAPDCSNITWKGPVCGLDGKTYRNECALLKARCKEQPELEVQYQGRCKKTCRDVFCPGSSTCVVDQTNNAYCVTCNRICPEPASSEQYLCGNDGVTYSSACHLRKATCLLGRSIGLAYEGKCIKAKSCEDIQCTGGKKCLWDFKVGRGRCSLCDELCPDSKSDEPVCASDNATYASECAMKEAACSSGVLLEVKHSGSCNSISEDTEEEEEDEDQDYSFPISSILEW
Sequence of Luciferin 4-monooxygenase (Photinus pyralis) (P08659 whole entry, looked up): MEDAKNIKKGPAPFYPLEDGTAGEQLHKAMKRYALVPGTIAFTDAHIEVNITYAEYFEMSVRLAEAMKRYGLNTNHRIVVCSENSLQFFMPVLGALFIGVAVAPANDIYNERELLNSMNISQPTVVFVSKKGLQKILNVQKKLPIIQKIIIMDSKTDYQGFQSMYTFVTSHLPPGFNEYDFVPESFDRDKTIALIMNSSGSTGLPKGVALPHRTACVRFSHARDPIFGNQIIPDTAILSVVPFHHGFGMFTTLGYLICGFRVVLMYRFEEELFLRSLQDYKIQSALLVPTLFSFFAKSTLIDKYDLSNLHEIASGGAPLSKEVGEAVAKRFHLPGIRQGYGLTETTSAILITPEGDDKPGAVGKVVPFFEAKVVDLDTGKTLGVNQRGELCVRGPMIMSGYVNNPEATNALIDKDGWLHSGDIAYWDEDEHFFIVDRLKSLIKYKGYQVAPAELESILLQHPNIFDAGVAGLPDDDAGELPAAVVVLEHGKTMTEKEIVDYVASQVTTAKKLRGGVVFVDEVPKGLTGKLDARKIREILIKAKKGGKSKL
Sequence of Focal adhesion kinase 1 (Homo sapiens) (Q05397 whole entry, looked up): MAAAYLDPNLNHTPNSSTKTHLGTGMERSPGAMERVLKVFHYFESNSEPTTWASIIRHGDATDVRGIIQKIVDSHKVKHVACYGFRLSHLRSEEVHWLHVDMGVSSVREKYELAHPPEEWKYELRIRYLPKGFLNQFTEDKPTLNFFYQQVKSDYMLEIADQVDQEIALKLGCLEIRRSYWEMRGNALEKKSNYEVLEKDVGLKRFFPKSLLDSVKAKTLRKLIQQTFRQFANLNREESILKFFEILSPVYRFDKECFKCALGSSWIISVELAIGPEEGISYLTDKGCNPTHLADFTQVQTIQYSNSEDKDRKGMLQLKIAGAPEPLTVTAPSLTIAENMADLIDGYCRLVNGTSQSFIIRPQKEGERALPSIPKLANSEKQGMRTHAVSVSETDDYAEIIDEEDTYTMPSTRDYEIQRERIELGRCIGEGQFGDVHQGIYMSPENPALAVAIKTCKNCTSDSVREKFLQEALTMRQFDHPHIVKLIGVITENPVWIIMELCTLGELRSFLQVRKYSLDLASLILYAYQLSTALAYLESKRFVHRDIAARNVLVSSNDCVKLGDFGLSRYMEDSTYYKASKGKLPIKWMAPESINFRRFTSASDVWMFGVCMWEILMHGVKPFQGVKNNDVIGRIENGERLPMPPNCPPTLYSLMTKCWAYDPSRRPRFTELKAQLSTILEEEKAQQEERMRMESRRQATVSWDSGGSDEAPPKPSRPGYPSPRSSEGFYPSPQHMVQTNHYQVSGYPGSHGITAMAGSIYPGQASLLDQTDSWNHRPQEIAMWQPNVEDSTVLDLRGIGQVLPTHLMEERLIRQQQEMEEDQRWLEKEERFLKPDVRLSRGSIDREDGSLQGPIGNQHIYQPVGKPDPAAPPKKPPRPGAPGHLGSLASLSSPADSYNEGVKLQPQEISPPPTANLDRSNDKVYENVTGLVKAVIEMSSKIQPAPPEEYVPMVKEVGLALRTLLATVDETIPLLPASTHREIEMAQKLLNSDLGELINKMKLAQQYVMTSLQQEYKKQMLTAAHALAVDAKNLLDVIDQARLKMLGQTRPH

For the compound `O=C1c2ccccc2[C@@]2(Cc3ccccc3N(Cc3ccccc3)C2=O)[C@H](c2ccc(CO)cc2)N1C1CCCCC1`, the composite z-score is 0.386 in assay [1]; 0.174 in [2]; 0.117 in assay [3]; -0.0673 in assay [4]; 1.02 in assay [5]; 0.736 in [6]. Further, the composite z-score was 0.483 in assay [8]; 0.0291 in assay [9]; 0.149 in assay [11]; -0.258 in [16]; -0.0933 in assay [17]; 0.177 in assay [18]. For the same compound, the composite z-score in [19] is -0.269; in assay [20] it was 1.08. For the same compound, the z-score in [7] was -0.191; in [10] it was 0.378 (inactive); in assay [12], 0.608 (inactive); in [13], 0.0703 (inactive); in [14], 0.0924 (inactive); in assay [15], 0.0935 (inactive).
On to `Cc1cc(C)cc(N2C(=O)CS(=O)(=O)C2c2cccc([N+](=O)[O-])c2)c1` (stereo not given), for which the composite z-score in [1] was found to be 1.11; in assay [2], 0.632; in assay [3] it was 0.894; in [4], 0.829; in assay [5] it was 0.508; in assay [6], 0.126. Further, the composite z-score came out at 0.874 in [8]; 0.841 in assay [9]; 0.223 in assay [11]; 1.26 in assay [16]; 0.952 in assay [17]; 0.513 in [18]. Besides, the values for the composite z-score in [19] and in assay [20] were 0.897 and 0.659, respectively. The z-score is 0.382 in assay [7]; -0.273 (inactive) in assay [10]; -2.18 (inactive) in assay [12]; -0.527 (inactive) in assay [13]; -0.0243 (inactive) in assay [14]; -0.494 (inactive) in assay [15].
On to `COCCOC(=O)N1C(=O)[C@@]2(c3ccccc31)[C@H](c1ccc(O)cc1)N1[C@H](c3ccccc3)[C@H](c3ccccc3)OC(=O)[C@H]1[C@@H]2C(=O)N1CCc2cc(OC)c(OC)cc2C1`, for which the composite z-score in [1] was 1.7; in [2], 0.848; in assay [3] it was 0.341; in [4], 0.107; in [5], 1.35; in [6], 1.85. Besides, the composite z-score in assay [8] is 1.14; in assay [9] it was 0.216; in assay [11], 0.633; in assay [16], -0.162; in [17], 0.223; in [18] it was 0.419. For the same compound, the composite z-score in assay [19] was 0.697; in [20] it was 2.1. The z-score is 0.355 in [7]; -0.704 (inactive) in assay [10]; -3.64 (inactive) in assay [12]; -1.29 (inactive) in assay [13]; 0.0776 (inactive) in assay [14]; -0.654 (inactive) in [15].
Regarding `CCC[C@@H]1C=C(C(=O)O)[C@H](c2ccc(C)cc2)N1S(=O)(=O)c1ccc(C)cc1`, the composite z-score is 1.65 in assay [1]; 1.29 in assay [2]; 0.354 in assay [3]; 1.04 in assay [4]; 0.118 in assay [5]; -0.502 in assay [6]. For the same compound, the composite z-score is -0.234 in assay [8]; 0.945 in [9]; 0.0266 in assay [11]; 0.981 in assay [16]; -0.0087 in assay [17]; 0.837 in [18]. Also, the composite z-score in [19] is 1.38; in assay [20] it was -0.65. Besides, the z-score is -0.564 in assay [7]; 1.79 (inactive) in assay [10]; 0.224 (inactive) in [12]; -0.0655 (inactive) in assay [13]; -0.527 (inactive) in assay [14]; 0.348 (inactive) in assay [15].
In the case of `C[C@H]1NC(=O)[C@H](Cc2ccccc2)NC(=O)[C@@]23C(=O)N[C@@H](Cc4ccccc4)C2[C@H](C)[C@@]2(C)O[C@H]2C3/C=C/C/C=C\CNC1=O` (stereo not given in full), the composite z-score in assay [1] is -0.708; in assay [2], -1.27; in assay [3], -0.261; in [4], -1.75; in [5], 0.275; in [6], 0.0643. In addition, the composite z-score in [8] is -0.94; in assay [9] it was -0.585; in [11] it was -0.182; in [16] it was -0.496; in assay [17], -0.179; in assay [18], -0.477. Besides, the composite z-score in assay [19] was -0.402; in [20] it was 0.249. The z-score in assay [7] is 0.593; in assay [10], -0.923 (inactive); in assay [12], -0.679 (inactive); in [13], 0.615 (inactive); in [14], 2.67 (inactive); in assay [15] it was -0.522 (inactive).
